Values without a mark were called inactive. Inconclusive results are not listed. Active and inactive are the calls of the source. Unless noted, the call rests on the fitted dose curve; in most records, active means well fitted curve in the direction sought with a large enough effect in the repeat runs; inconclusive means weak or mixed curves; inactive means no such curve, though single readings can be large; an effect the other way counts as inactive or inconclusive.

Assay [1] has as its target Thyrotropin receptor (Homo sapiens) (UniProt P16473). Description: qHTS assay to identify small molecule agonists of the thyroid stimulating hormone receptor (TSHR) signaling pathway (AID 1224843; calls by dose curve; further: nearly all actives have a fitted effect of over 45% in size). Summed up:
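Steps: seed 800 TSHR-HEK293 cells per well; add test compound and hold 30 min at ambient temperature; dispense cAMP-d2 then anti-cAMP cryptate; incubate 1 h at ambient; measure fluorescence intensity.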

Assay [2] in a line: qHTS assay to identify small molecule agonists of the hypoxia (HIF-1) signaling pathway - cell viability counter screen (AID 1224844; calls by dose curve; further: nearly all actives have a fitted effect of over 50% in size). Summed up: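 Multiplexed with the HRE beta-lactamase assay, this viability read used CellTiter-Glo luminescence (30 min, RT) on HRE-bla ME-180 cells treated 17 hrs with compounds in 0.5% dialyzed FBS medium.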
A short description of assay [3]: qHTS assay to identify small molecule agonists of the hypoxia (HIF-1) signaling pathway (AID 1224846; active means well fitted activation curve with a large enough effect in the signal ratio in the repeat runs, not every such curve was filed as active; the % refers to the signal ratio). In short, it runs like this:
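Hypoxia-pathway activation was scored as increased beta-lactamase from an HRE-controlled reporter in ME-180 cells; plated at 2,000 cells per well with 0.5% dialyzed FBS, they were exposed 17 hrs to compounds and then given CCF4-AM.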

A short description of assay [4]: qHTS assay to identify small molecule antagonists of the estrogen related receptor (ERR) signaling pathway from Tox21 library (AID 1224848). Further: nearly all actives have a fitted effect of over 50% in size. In short, it runs like this: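 Luminescent reporter read-out (ONE-Glo) from NTP's ERR cell line after 18 h treatment at 37 C with DMSO-dissolved Tox21 compounds; cells pre-plated 6 h beforehand at 2,000 per well.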
Assay [5] is described as follows: qHTS assay to identify small molecule agonists of the estrogen related receptor (ERR) signaling pathway from Tox21 library (AID 1224849; calls by dose curve; further: nearly all actives have a fitted effect of over 15% in size). To be noted: ERR reporter cell line, ONE-Glo luciferase, 18 h; at 92.4 µM (top of the series) unless noted. In short, it runs like this: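 Six hours post-seeding at 37 C/5% CO2, ERR cells receive DMSO-solubilised compounds; after 18 h at 37 C, ONE-Glo reagent is applied and luminescence recorded.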

Assay [6] in a line: qHTS RealTime-Glo MT Cell Viability Assay in HepG2 cells - 24 hour (AID 1224867). Further: nearly all actives have a fitted effect of over 50% in size. Summed up: (§1)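 qHTS, HepG2, 600 cells/well, RealTime-Glo (NanoLuc + prosubstrate) added with cells; 5 h preincubation; DMSO compound addition; 37 C; luminescence at 0/8/16/24/32/40 h.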
Assay [7] in a line: qHTS RealTime-Glo MT Cell Viability Assay in HEK293 cells - 32 hour (AID 1224868). Further: top concentration of the series differs between compounds; nearly all actives have a fitted effect of over 50% in size. Summed up:
(§2)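 Assay medium contained NanoLuc luciferase plus cell-permeant prosubstrate, added with HEK293 cells at 600 cells/well. After 5 h at 37 C/5% CO2 compounds were added; plates stayed at 37 C for 40 h with serial luminescence reads.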

Assay [8] is described as follows: A CellTox Green Cytotoxicity Assay to monitor cytotoxicity in HEK293 cells - 0 hour (AID 1224869). Further: nearly all actives have a fitted effect of over 50% in size. In short, it runs like this:
(§3)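 Seeding of HEK293 cells together with cytotoxicity dye preceded a 5 h incubation at 37 C/5% CO2. Test compounds in DMSO were then added and fluorescence monitored across 40 h.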

Assay [9] is described as follows: qHTS RealTime-Glo MT Cell Viability Assay in HepG2 cells - 40 hour (AID 1224870). Further: nearly all actives have a fitted effect of over 50% in size. In short, it runs like this:
(§4)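 HepG2 cells (600/well) mixed with RealTime-Glo MT reagent, settled 5 h at 37 C/5% CO2 before compound addition. Nonlytic NanoLuc luminescence from viable-cell prosubstrate reduction read repeatedly during 40 h treatment at 37 C.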

Assay [10] can be described thus: A CellTox Green Cytotoxicity Assay to monitor cytotoxicity in HEK293 cells - 40 hour (AID 1224871). Further: nearly all actives have a fitted effect of over 45% in size. In short, it runs like this:
as §3

A short description of assay [11]: qHTS RealTime-Glo MT Cell Viability Assay in HEK293 cells - 16 hour (AID 1224872). Further: nearly all actives have a fitted effect of over 50% in size. Further: potency means the concentration at half of the fitted maximal effect. In short, it runs like this:
as §2

Assay [12] is described as follows: qHTS RealTime-Glo MT Cell Viability Assay in HepG2 cells - 8 hour (AID 1224873). Further: nearly all actives have a fitted effect of over 55% in size. In short, it runs like this:
as §4

The nature of assay [13]: qHTS RealTime-Glo MT Cell Viability Assay in HEK293 cells - 40 hour (AID 1224874). Further: nearly all actives have a fitted effect of over 50% in size. To be noted: RealTime-Glo luminescence; max response: stronger effect = lower value. In short, it runs like this:
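Tox21 screen in HEK293 using RealTime-Glo MT chemistry, with cells and reagent co-dispensed. Luminescence proportional to viable cell number was captured at intervals during 40 h compound exposure at 37 C.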

Assay [14] can be described thus: A CellTox Green Cytotoxicity Assay to monitor cytotoxicity in HEK293 cells - 24 hour (AID 1224875). Further: nearly all actives have a fitted effect of over 45% in size. Summed up: as §3
A short description of assay [15]: A CellTox Green Cytotoxicity Assay to monitor cytotoxicity in HepG2 cells - 16 hour (AID 1224876). Further: nearly all actives have a fitted effect of over 45% in size. In short, it runs like this:
(§5)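 Nonlytic assay: viable cells exclude the dye, so fluorescence scales with cell death. HepG2 at 600 cells/well, compounds added after 5 h, signal read across 40 h.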

Assay [16] in a line: qHTS RealTime-Glo MT Cell Viability Assay in HepG2 cells - 32 hour (AID 1224877). Further: nearly all actives have a fitted effect of over 55% in size. Summed up:
as §1

A short description of assay [17]: A CellTox Green Cytotoxicity Assay to monitor cytotoxicity in HepG2 cells - 24 hour (AID 1224878). Further: nearly all actives have a fitted effect of over 45% in size. Summed up:
as §5

A short description of assay [18]: A CellTox Green Cytotoxicity Assay to monitor cytotoxicity in HepG2 cells - 40 hour (AID 1224879). Further: nearly all actives have a fitted effect of over 40% in size. In short, it runs like this:
as §5

The nature of assay [19]: qHTS assay to identify small molecule agonists of H2AX - cell viability counter screen (AID 1224847; calls by dose curve; further: top concentration of the series differs between compounds; nearly all actives have a fitted effect of over 30% in size). In short, it runs like this: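 Cytotoxicity counter screen in wild-type CHO-K1 cells: a 3 hr compound treatment at 37C across 15 concentrations, followed by CellTiter-Glo luminescence to gauge viable cells.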
The nature of assay [20]: qHTS assay to identify small molecule agonists of H2AX (AID 1224845; active means well fitted activation curve with a large enough effect in the signal ratio in the repeat runs, not every such curve was filed as active; the % refers to the signal ratio). Summed up: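 Wild-type CHO-K1 cells, plated overnight, exposed 3hr at 37C to 15 concentrations (0.76% DMSO final). Lysed, then HTRF anti-pH2AX (S139) cryptate and anti-H2AX-d2 antibodies, 24 hr room temperature; 665/620 nm emission read.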
On the % scale 0 is the no-effect control and ±100 the full control effect.

Sequence of Thyrotropin receptor (Homo sapiens) (P16473 whole entry, looked up): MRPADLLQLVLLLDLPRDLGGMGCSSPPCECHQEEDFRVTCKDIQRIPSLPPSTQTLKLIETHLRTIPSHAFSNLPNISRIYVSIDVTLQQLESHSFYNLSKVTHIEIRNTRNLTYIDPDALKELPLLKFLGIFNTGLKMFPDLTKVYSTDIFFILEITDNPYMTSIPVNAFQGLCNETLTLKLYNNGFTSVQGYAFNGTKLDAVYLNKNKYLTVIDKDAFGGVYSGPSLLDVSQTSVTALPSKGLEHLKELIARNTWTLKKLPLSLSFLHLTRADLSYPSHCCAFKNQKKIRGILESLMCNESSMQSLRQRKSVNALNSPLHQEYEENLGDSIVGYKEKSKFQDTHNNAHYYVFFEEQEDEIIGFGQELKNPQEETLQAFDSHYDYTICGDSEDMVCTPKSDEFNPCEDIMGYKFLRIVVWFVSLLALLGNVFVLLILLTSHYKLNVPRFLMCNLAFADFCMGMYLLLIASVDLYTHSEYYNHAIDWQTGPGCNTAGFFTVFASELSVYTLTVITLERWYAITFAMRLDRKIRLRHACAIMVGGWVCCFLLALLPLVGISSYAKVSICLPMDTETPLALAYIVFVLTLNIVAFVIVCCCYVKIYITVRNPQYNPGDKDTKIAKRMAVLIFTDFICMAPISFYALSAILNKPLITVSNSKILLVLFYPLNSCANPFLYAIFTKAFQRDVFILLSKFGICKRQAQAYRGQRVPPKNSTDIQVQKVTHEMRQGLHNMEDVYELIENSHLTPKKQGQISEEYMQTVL

As for `COc1cc(C(=S)N2CCOCC2)cc(OC)c1OC`, the Potency entry in assay [1], in [4], in assay [7], in assay [10], in assay [11] and in assay [18] was “inactive” in each case. For the same compound, the compound was called inactive in assay [2], in [3], in assay [6], in [8], in assay [9] and in [12]. In addition, the result in assay [14], in assay [15], in assay [16] and in assay [17] was inactive. Besides, the activity change, positive = activation in assay [5] was -0.791% [at 42.5 µM]. Also, the max response in assay [13] is 4.79%.
With `CO[C@@H]1[C@@H](OC(N)=O)[C@@H](O)[C@H](Oc2ccc3c(O)c(NC(=O)c4ccc(O)c(CC=C(C)C)c4)c(=O)oc3c2C)OC1(C)C`, the Potency result in [1], in [19], in assay [4], in assay [7], in assay [11] and in assay [18] was “inactive” each time. Further, the outcome in assay [2], in assay [6], in [8], in [9], in [12] and in assay [14] was inactive. Further, the compound was classed as inactive in [15] and in [17]. In [5], the activity change, positive = activation was -2.51% [at 42.5 µM]. The max response in assay [13] is 7.28%.
As for `O=C(NCCN1CCOCC1)c1ccc(Cl)cc1`, the Potency entry in [1], in assay [19], in assay [4], in [7], in assay [10] and in assay [11] was “inactive” in each case. In [18], the Potency entry was “inactive”. Also, the call in assay [20], in [3], in assay [6], in assay [8], in [9] and in assay [12] was inactive. Moreover, the result in [14], in [15], in [16] and in assay [17] was inactive. The activity change, positive = activation in assay [5] is 9.75% [at 42.5 µM]. Further, the max response in [13] was 5.6%.
As for `O=C(OCC1(COC(=O)c2cccnc2)CCCC(COC(=O)c2cccnc2)(COC(=O)c2cccnc2)C1O)c1cccnc1`, the Potency result in [1], in [19], in assay [7], in [10], in assay [11] and in assay [18] was “inactive” each time. Further, the compound was classed as inactive in assay [2], in assay [3], in assay [6], in assay [8], in assay [9] and in [12]. The compound was called inactive in assay [14], in [15], in assay [16] and in [17]. The max response in assay [13] is 1.63%.
For the compound `CCN(CC)CC(=O)Nc1c(C)cccc1C`, the Potency entry in assay [1], in assay [4], in assay [10] and in [18] was “inactive” each time. For the same compound, the compound was called inactive in assay [2], in assay [6], in assay [8], in assay [9], in assay [12] and in [14]. The call in [15], in assay [16] and in [17] was inactive. Besides, in [11], the Potency is 10.7 µM (active).
Consider `On1nnc2ccccc21`, for which the Potency entry in assay [1], in assay [19], in assay [4], in assay [7], in assay [10] and in [11] was “inactive” throughout. Also, the Potency entry in assay [18] was “inactive”. Further, the compound was called inactive in assay [20], in assay [3], in assay [6], in assay [8], in assay [9] and in assay [12]. The call in [14], in assay [15], in assay [16] and in [17] was inactive. In addition, the activity change, positive = activation in assay [5] is 9.52%. For the same compound, the max response in assay [13] was -15.2%.
Regarding `COCCOC(=O)C1=C(C)NC(C)=C(C(=O)OC(C)C)C1c1cccc([N+](=O)[O-])c1` (stereo not drawn), the Potency result in [1], in [19], in assay [10] and in [18] was “inactive” throughout. The call in [2], in assay [3], in assay [8], in [14], in assay [15] and in assay [17] was inactive.
